A selection: hits, their analogues and other compounds. The true share with any hit is near 1.7%.
p53ts 39C tox = kills p53ts cells at the nonpermissive temperature; H1299-p53A138V viability at 39C, ATP luminescence, 24 h; Potency, µM (doses to about 46.1 µM), usual class: cytotoxic; 1.5% of 130,000 active; note: nearly all actives have a fitted effect of over 55% in size
Peg3 imprint = induces erasure of genomic imprints in mouse ES cells; 0.02% of 110,000 active; Potency, µM (highest dose often 60.7 µM), actives largely listed as activators; mouse ES Peg3-LacZ reporter, beta-gal luminescence, 40 h
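Gelatin-coated wells received 300 freshly trypsinized female ES cells with a Peg3LacZ-Neo reporter on the maternal allele, then incubated 40 hours at 37C. BetaGlo was added for 5 minutes at room temperature before a single luminescence read.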
IkB sig inh = inhibitors of IkB signaling in ABC-DLBCL cells. ABC-DLBCL IkBa-CBG/CBR dual luciferase ratio, 4 h; response scale: scaled: untreated 0%, proteasome inhibitor 100%. 0.04% of 110,000 active. AID 445. Potency, µM (titrated, usually from 57.1 µM); active = well fitted curve in the direction sought with a large enough effect in the signal ratio, not every such curve was filed as active; inconclusive = small, poorly fitted or top-dose-only effect, or a change in a side signal; the % refers to the signal ratio;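 note: the direction sought is a rising ratio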
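In this assay, an IκBα–CBG68 fusion accumulates when IKK-driven degradation is blocked; native CBR normalizes for cell number. OCI-Ly3 cells were treated 4 h with compound and doxycycline, then green and red light read after Chroma-Glo addition.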
p53ts 32C kill = p53ts cell cytotoxicity, permissive temperature | H1299-p53A138V at 32C, ATP luminescence viability, 24 h | Potency, µM (titrated, usually from 46.1 µM), hits mostly cytotoxic | 0.93% of 130,000 active | AID 924; note: nearly all actives have a fitted effect of over 55% in size
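H1299-p53 A138V cells (temperature-sensitive p53) exposed 24 h to up to 46 uM compound at 32C, where p53 is wild-type in conformation. Viability read as ATP luminescence and normalised to DMSO and 100 uM tamoxifen. AC50 fitted with the Hill equation.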
Numbers stand for hits; i = inactive; ? = inconclusive; nt = no result given; [ ] = dose if it differs, or a comment. Unless noted, calls come from the whole dose curve; as a rule, active = well fitted curve in the direction sought with a large enough effect; inconclusive = small, poorly fitted or top-dose-only effect, or another doubt; inactive = no such curve, though single readings can be large; an effect the other way counts as inactive or inconclusive.

SMILES | p53ts 39C tox | Peg3 imprint | IkB sig inh | p53ts 32C kill
O=C(O)CCC(=O)c1cccc2ccccc12 | i | i | i | i
Cc1cn2c(=O)cc(COC(=O)c3cccc(NC(=O)c4ccc(C(C)(C)C)cc4)c3)nc2s1 | 3.2µM | i[10.9 µM] | ? | 2.5µM
Cn1cnc2cc(NC(=O)c3ccco3)ccc21 | 7.9µM | i | i | 16µM
CCC(Cc1ccccc1)NC(=O)Cn1ncc2c3ccccc3n(Cc3ccc(F)cc3)c2c1=O (stereo unspecified) | 10µM | i[10.9 µM] | i | ?
Cc1ccc(S(=O)(=O)NCC(c2ccco2)N2CCN(c3ccccc3F)CC2)cc1 (stereo unspecified) | i | i[10.9 µM] | i | i
C[C@H]1[C@H](C)CC[C@]2(C(=O)O)CC[C@]3(C)C(=CC[C@H]4[C@]3(C)C[C@@H](O)C3[C@](C)(CO)[C@H](O)[C@@H](O)C[C@]34C)[C@H]12 (stereo partly specified) | nt | i[10.9 µM] | nt | nt
Cc1ccc(-c2cn3ccc(C)cc3n2)cc1 | 0.63µM | i[10.9 µM] | ? | 0.5µM
c1csc(-c2nc3ccccc3[nH]2)c1 | i | i | i | i
Cc1ccc(-n2ncc(C(=O)NCCN3CCC(Cc4ccccc4)CC3)c2C2CCN(C(=O)OC(C)(C)C)CC2)cc1 | 7.9µM | i[10.9 µM] | ? | ?
Clc1ccc(-c2nnc(NC3=NCCCCC3)o2)cc1 | 13µM | i | ? | 13µM
OC1c2ccccc2-c2nc3ccccc3cc21 (stereo unspecified) | 10µM | i | nt | ?
COCCNc1nc(-c2ccc(N(C)C)cc2)nc2ccccc12 | 10µM | i | i[11.4 µM] | 13µM
Cc1cc(=O)[nH]c(S/C=C/c2ccccc2)n1 | 5µM | i | ? | 6.3µM
CC12C(=O)OC(=O)C1(C)C1CCC2O1 (stereo unspecified) | i | i | nt | i
CC(C)CCNC(=O)[C@@H](c1ccccc1)N1Cc2ccccc2C1=O | i | i[10.9 µM] | i | i
COc1ccc(Cl)cc1N=C1NC(=O)CC(C(=O)Nc2ccccc2C(F)(F)F)S1 (stereo unspecified) | i | i[10.9 µM] | ? | i
O=[N+]([O-])c1cc(Cc2cc([N+](=O)[O-])c3cccnc3c2O)c(O)c2ncccc12 | i[9.22 µM] | i[10.9 µM] | 5µM | i[9.22 µM]
COc1ccccc1NS(=O)(=O)c1cc(C(=O)O)ccc1F | i | nt | nt | i
COc1ccc(OC)c(S(=O)(=O)Nc2ccc(C(N)=O)cc2)c1 | i | i | i | i
O=C(O)CCC(=O)c1ccc2c(c1)OCCCO2 | i | i | i | i
CCCN(CCC)CC(O)Cn1cc(/C=C/C(=O)c2ccc(C)cc2)c2ccccc21 (stereo unspecified) | 13µM | i[10.9 µM] | ? | ?
CCc1ccc(CNC(=O)c2cc(-c3ccc(Cl)s3)nc3ccccc23)cc1 | i | i[10.9 µM] | i | i
COc1ccc(OC)c(S(=O)(=O)Nc2ccc(O)c3ccccc23)c1 | 10µM | i | ? | ?
COc1ccccc1NC(=O)C1=C(C)Nc2nc(SCc3ccccc3Cl)nn2C1c1cccnc1 (stereo unspecified) | 10µM | i[10.9 µM] | ? | i
Cc1cc(C)cc(NC(=O)Cn2cc(C(=O)C3CCCCC3)c3ccccc32)c1 | 10µM | i[10.9 µM] | i | ?
SMILES | p53ts 39C tox | Peg3 imprint | IkB sig inh | p53ts 32C kill
CC1=CC(=O)c2ccccc2C1=O | ? | i | ? | 25.1µM
O=C(Nc1cccc(O)c1)c1noc2c1CCc1ccccc1-2 | 2.5µM | i[10.9 µM] | ? | 4µM
Cc1ccc(CNC(=O)c2sc3nc(-c4ccccc4)cn3c2C)cc1 | i | i[10.9 µM] | i | i
O=S(=O)(Nc1cccc(-c2ccc(N3CCCCC3)nn2)c1)c1ccc(Cl)s1 | 5µM | i[10.9 µM] | ? | 10µM
Cc1ccc(Cn2c(C(=O)Nc3cccc(Cl)c3)cc3sccc32)cc1 | i | i[10.9 µM] | ? | i
COc1ccc(C2CC(c3cccs3)=Nc3ccccc3S2)cc1 (stereo unspecified) | i | nt | nt | 25µM
C=CCn1c(SCC(=O)NCC2CCCO2)nc2scc(-c3ccco3)c2c1=O (stereo unspecified) | i | i | i | i
CCN(Cc1ccccc1)C(=O)Cn1c(=O)n(-c2ccc(Cl)cc2)c(=O)c2c(C)c(C(=O)N(C)C)sc21 | i | i[10.9 µM] | i | i
O=C(Cn1cnc2onc(-c3ccc(F)cc3)c2c1=O)Nc1ccc(F)c(Cl)c1 | 13µM | i[10.9 µM] | ? | i
Cc1ccc(CCNS(=O)(=O)c2ccc3c(c2)CC(C)N3C(=O)C2CCC2)cc1 (stereo unspecified) | nt | nt | nt | i
CN1CCN(C(CNC(=O)c2c(F)cccc2F)c2ccc3c(c2)OCO3)CC1 (stereo unspecified) | i | ? | i | i
CN(C(=O)CSc1cn(CC(=O)N2CCCC2)c2ccccc12)c1ccccc1 | i | i[10.9 µM] | i | i
O=S(=O)(O)c1cc(N=Nc2cccc3ccccc23)c(O)c2ncccc12 | i[9.22 µM] | i[10.9 µM] | i[11.4 µM] | i[9.22 µM]

Source: PubChem
